# Reference: the supplement of paper PMC8728848
# The sample as a whole holds a higher share of the strongest signals than the screen did.
# B1: Calsepa (Calystegia sepium), P93114 (protein)
# chain: MAVPMDTISGPWGNNGGNFWSFRPVNKINQIVISYGGGGNNPIALTFSSTKADGSKDTITVGGGGPDSITGTEMVNIGTDEYLTGISGTFGIYLDNNVLRSITFTTNLKAHGPYGQKVGTPFSSANVVGNEIVGFLGRSGYYVDAIGTYNRHK
# Key:
# Assay in all cases: glycan array binding signal (z-score within array); higher = stronger binding
# Conditions in all cases: glycan notation: IUPAC condensed, linker removed
# [1] = molecular target: Fuc(a1-2)Gal(b1-3)GlcNAc(b1-3)GalNAc
# Summary of the method: (§1)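 Arrays were curated from the Consortium for Functional Glycomics database, 3228 in total, and kept only where the protein sequence was available. Binding is expressed as a within-array Z-score. This score was averaged across arrays of the same protein sequence at different concentrations or buffers and across linkers, and negative values can be read as non-binding.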
# [2] = molecular target: Fuc(a1-2)Gal(b1-4)[Fuc(a1-3)]GlcNAc(b1-2)[Fuc(a1-2)Gal(b1-4)[Fuc(a1-3)]GlcNAc(b1-4)]Man(a1-3)[Fuc(a1-2)Gal(b1-4)[Fuc(a1-3)]GlcNAc(b1-2)Man(a1-6)]Man(b1-4)GlcNAc(b1-4)GlcNAc
# Summary of the method: as §1
# [3] = molecular target: Fuc(a1-2)Gal6S(b1-3)GlcNAc6S
# Summary of the method: as §1
# [4] = molecular target: Fuc(a1-2)[Gal(a1-3)]Gal(b1-4)GlcNAc
# Summary of the method: as §1
# [5] = molecular target: Fuc(a1-3)[Gal(b1-4)]GlcNAc(b1-2)Man(a1-3)[Fuc(a1-3)[Gal(b1-4)]GlcNAc(b1-2)Man(a1-6)]Man(b1-4)GlcNAc(b1-4)GlcNAc
# Summary of the method: as §1
# [6] = molecular target: Fuc(a1-3)[Gal(b1-4)]GlcNAc(b1-4)Gal(b1-4)[Fuc(a1-3)]GlcNAc
# Summary of the method: as §1
# [7] = molecular target: Fuc(a1-3)[GalNAc3S(b1-4)]GlcNAc
# Summary of the method: as §1
# Fuc(a1-4)GlcNAc = molecular target: Fuc(a1-4)GlcNAc
# Summary of the method: as §1
# [8] = molecular target: Gal(a1-3)Gal(b1-3)GlcNAc(b1-6)GalNAc
# Summary of the method: as §1
# [9] = molecular target: Gal(a1-4)Gal(b1-4)GlcNAc(b1-2)Man(a1-3)[Gal(a1-4)Gal(b1-4)GlcNAc(b1-2)Man(a1-6)]Man(b1-4)GlcNAc(b1-4)GlcNAc
# Summary of the method: as §1
# [10] = molecular target: Gal(b1-3)Gal(b1-4)GlcNAc(b1-2)Man(a1-3)[Gal(b1-3)Gal(b1-4)GlcNAc(b1-2)Man(a1-6)]Man(b1-4)GlcNAc(b1-4)GlcNAc
# Summary of the method: as §1
# [11] = molecular target: Gal(b1-3)GalNAc(b1-4)[Neu5Ac(a2-3)]Gal(b1-4)Glc
# Summary of the method: as §1
# [12] = molecular target: Gal(b1-3)GlcNAc(b1-2)Man(a1-3)[GlcNAc(b1-4)][Gal(b1-3)GlcNAc(b1-2)Man(a1-6)]Man(b1-4)GlcNAc(b1-4)GlcNAc
# Summary of the method: as §1
# [13] = molecular target: Gal(b1-3)[Fuc(a1-4)]GlcNAc
# Summary of the method: as §1
# [14] = molecular target: Gal(b1-3)[Fuc(a1-4)]GlcNAc(b1-3)Gal(b1-4)GlcNAc
# Summary of the method: as §1
# [15] = molecular target: Gal(b1-3)[Fuc(a1-4)]GlcNAc(b1-3)Gal(b1-4)[Fuc(a1-3)]GlcNAc
# Summary of the method: as §1
# [16] = molecular target: Gal(b1-3)[Neu5Ac(a2-6)]GlcNAc(b1-6)Gal(b1-4)Glc
# Summary of the method: as §1
# [17] = molecular target: Gal(b1-4)GlcNAc(b1-2)Man(a1-3)[Gal(b1-4)GlcNAc(b1-2)][GlcNAc(b1-4)]Man(b1-4)GlcNAc(b1-4)GlcNAc
# Summary of the method: as §1
# [18] = molecular target: Gal(b1-4)GlcNAc(b1-2)[Gal(b1-4)GlcNAc(b1-4)]Man(a1-3)[Gal(b1-4)GlcNAc(b1-2)Man(a1-6)]Man(b1-4)GlcNAc(b1-4)GlcNAc
# Summary of the method: as §1
# [19] = molecular target: Gal(b1-4)GlcNAc(b1-2)[Gal(b1-4)GlcNAc(b1-6)]Man(a1-6)[GlcNAc(b1-4)][Gal(b1-4)GlcNAc(b1-2)Man(a1-3)]Man(b1-4)GlcNAc(b1-4)GlcNAc
# Summary of the method: as §1
# [20] = molecular target: Gal(b1-4)GlcNAc(b1-6)Gal(b1-4)GlcNAc
# Summary of the method: as §1
# [21] = molecular target: Gal(b1-4)GlcNAc(b1-6)[Gal(b1-3)]GalNAc
# Summary of the method: as §1
# Gal(b1-4)GlcNAc6P = molecular target: Gal(b1-4)GlcNAc6P
# Summary of the method: as §1
# Gal6S(b1-4)Glc6S = molecular target: Gal6S(b1-4)Glc6S
# Summary of the method: as §1
# GlcA(b1-3)Gal = molecular target: GlcA(b1-3)Gal
# Summary of the method: as §1
# [22] = molecular target: GlcNAc(b1-2)Man(a1-3)[GlcNAc(b1-4)][GlcNAc(b1-2)Man(a1-6)]Man(b1-4)GlcNAc(b1-4)GlcNAc
# Summary of the method: as §1
# [23] = molecular target: GlcNAc(b1-2)[GlcNAc(b1-6)]Man(a1-6)[GlcNAc(b1-2)Man(a1-3)][GlcNAc(b1-4)]Man(b1-4)GlcNAc(b1-4)GlcNAc
# Summary of the method: as §1
# [24] = molecular target: GlcNAc(b1-3)[GlcNAc(b1-4)][GlcNAc(b1-6)]GlcNAc
# Summary of the method: as §1
# GlcNAc3Prop(b1-4)GlcNAc = molecular target: GlcNAc3Prop(b1-4)GlcNAc
# Summary of the method: as §1
# Man(a1-2)Man(a1-3)Man = molecular target: Man(a1-2)Man(a1-3)Man
# Summary of the method: as §1
# [25] = molecular target: Man(a1-2)Man(a1-3)[Man(a1-2)Man(a1-6)]Man
# Summary of the method: as §1
# [26] = molecular target: Man(a1-2)Man(a1-3)[Man(a1-6)]Man(a1-6)[Man(a1-2)Man(a1-3)]Man(b1-4)GlcNAc(b1-4)GlcNAc
# Summary of the method: as §1
# [27] = molecular target: Neu5Ac(a2-3)Gal(b1-4)GlcNAc(b1-2)Man
# Summary of the method: as §1
# [28] = molecular target: Neu5Ac(a2-3)Gal(b1-4)GlcNAc(b1-3)[Neu5Ac(a2-3)Gal(b1-4)GlcNAc(b1-6)]GalNAc
# Summary of the method: as §1
# [29] = molecular target: Neu5Ac(a2-6)Gal(b1-4)GlcNAc(b1-2)Man(a1-3)Man(b1-4)GlcNAc(b1-4)GlcNAc
# Summary of the method: as §1
# [30] = molecular target: Neu5Ac(a2-6)Gal(b1-4)GlcNAc(b1-2)Man(a1-3)[GlcNAc(b1-2)Man(a1-6)]Man(b1-4)GlcNAc(b1-4)GlcNAc
# Summary of the method: as §1
# [31] = molecular target: Neu5Ac(a2-6)Gal(b1-4)GlcNAc(b1-2)Man(a1-3)[Man(a1-6)]Man(b1-4)GlcNAc(b1-4)GlcNAc
# Summary of the method: as §1
# [32] = molecular target: Neu5Ac(a2-6)Gal(b1-4)GlcNAc(b1-2)Man(a1-3)[Neu5Ac(a2-6)Gal(b1-4)GlcNAc(b1-2)Man(a1-6)]Man(b1-4)GlcNAc(b1-4)GlcNAc
# Summary of the method: as §1
# [33] = molecular target: Neu5Ac(a2-6)Gal(b1-4)GlcNAc(b1-2)Man(a1-3)[Neu5Ac(a2-6)Gal(b1-4)GlcNAc(b1-2)Man(a1-6)]Man(b1-4)GlcNAc(b1-4)[Fuc(a1-6)]GlcNAc
# Summary of the method: as §1
# [34] = molecular target: Neu5Ac(a2-6)Gal(b1-4)GlcNAc(b1-2)Man(a1-6)[Gal(b1-4)GlcNAc(b1-2)Man(a1-3)]Man(b1-4)GlcNAc(b1-4)GlcNAc
# Summary of the method: as §1
# [35] = molecular target: Neu5Ac(a2-6)Gal(b1-4)GlcNAc(b1-3)[Neu5Ac(a2-6)Gal(b1-4)GlcNAc(b1-6)]GalNAc
# Summary of the method: as §1
# [36] = molecular target: Neu5Gc(a2-6)Gal(b1-4)GlcNAc
# Summary of the method: as §1
binder,measurement,setting,value
B1,glycan array binding signal (z-score),[1],-0.268
same,glycan array binding signal (z-score),[2],-0.257
same,glycan array binding signal (z-score),[3],-0.26
same,glycan array binding signal (z-score),[4],-0.249
same,glycan array binding signal (z-score),[5],-0.082
same,glycan array binding signal (z-score),[6],-0.253
same,glycan array binding signal (z-score),[7],-0.265
same,glycan array binding signal (z-score),Fuc(a1-4)GlcNAc,-0.244
same,glycan array binding signal (z-score),[8],-0.269
same,glycan array binding signal (z-score),[9],3.47
same,glycan array binding signal (z-score),[10],3.79
same,glycan array binding signal (z-score),[11],-0.253
same,glycan array binding signal (z-score),[12],4.21
same,glycan array binding signal (z-score),[13],-0.25
same,glycan array binding signal (z-score),[14],-0.252
same,glycan array binding signal (z-score),[15],-0.253
same,glycan array binding signal (z-score),[16],-0.248
same,glycan array binding signal (z-score),[17],5.25
same,glycan array binding signal (z-score),[18],-0.045
same,glycan array binding signal (z-score),[19],3.71
same,glycan array binding signal (z-score),[20],-0.251
same,glycan array binding signal (z-score),[21],-0.249
same,glycan array binding signal (z-score),Gal(b1-4)GlcNAc6P,-0.27
same,glycan array binding signal (z-score),Gal6S(b1-4)Glc6S,-0.237
same,glycan array binding signal (z-score),GlcA(b1-3)Gal,-0.244
same,glycan array binding signal (z-score),[22],5
same,glycan array binding signal (z-score),[23],5.82
same,glycan array binding signal (z-score),[24],-0.241
same,glycan array binding signal (z-score),GlcNAc3Prop(b1-4)GlcNAc,-0.246
same,glycan array binding signal (z-score),Man(a1-2)Man(a1-3)Man,-0.248
same,glycan array binding signal (z-score),[25],-0.251
same,glycan array binding signal (z-score),[26],-0.239
same,glycan array binding signal (z-score),[27],-0.255
same,glycan array binding signal (z-score),[28],-0.273
same,glycan array binding signal (z-score),[29],6.79
same,glycan array binding signal (z-score),[30],3.81
same,glycan array binding signal (z-score),[31],3.86
same,glycan array binding signal (z-score),[32],4.29
same,glycan array binding signal (z-score),[33],0.514
same,glycan array binding signal (z-score),[34],4.01
same,glycan array binding signal (z-score),[35],-0.274
same,glycan array binding signal (z-score),[36],-0.247
